# Reference: PubChem BioAssay (Tox21)
# Inconclusive results are not listed. Entries that show only a call come without a potency. Activity calls are given as the source filed them. Unless noted, calls follow the shape of the full dose curve.
# Key:
# [1] = qHTS assay to identify small molecule agonists of the vitamin D receptor (VDR) signaling pathway - cell viability counter screen (AID 743224; active = well fitted curve in the direction sought with a large enough effect in the repeat runs; an effect the other way counts as inactive or inconclusive; also: series mostly up to about 63 µM; nearly all actives have a fitted effect of over 50% in size)
# In short: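 Luminescence from CellTiter-Glo, read after 30 min at room temperature, reports viability of VDR-bla cells treated with compounds for 16 h at 37C in the wells used for the beta-lactamase FRET read.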
# [2] = qHTS assay to identify small molecule antagonists of the vitamin D receptor (VDR) signaling pathway - cell viability counter screen (AID 743225; active = well fitted curve in the direction sought with a large enough effect in the repeat runs; an effect the other way counts as inactive or inconclusive; also: nearly all actives have a fitted effect of over 50% in size)
# In short: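 In this counter screen, VDR-bla HEK 293T cells receive test compound plus 3 nM final calcitriol for 16 h at 37C. Room-temperature steps of 2 h with the beta-lactamase substrate, then 30 min with CellTiter-Glo, precede the luminescence read.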
# [3] = qHTS assay to identify small molecule agonists of the NFkB signaling pathway - cell viability counter screen (AID 1159515); also: series mostly up to about 61 µM; nearly all actives have a fitted effect of over 55% in size
# In short: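 Luminescence from CellTiter-Glo (30 min, room temperature) gives viability, measured in the same wells as the beta-lactamase reporter read. Cells were NFkB-bla ME-180, 2,000 per well, treated 5 hr with compounds.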
# [4] = qHTS assay to identify small molecule agonists of the endoplasmic reticulum stress response signaling pathway (AID 1159516; active = well fitted activation curve with a large enough effect in the signal ratio in the repeat runs, not every such curve was filed as active; the % refers to the signal ratio)
# In short: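 Read-out is beta-lactamase cleavage of a FRET substrate (405 nm excitation; 460 and 530 nm emissions) in ESRE-bla HeLa cells after a 5 hr compound exposure at 37 C. Substrate incubation ran 2 hr at room temperature.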
# [5] = qHTS assay to identify small molecule agonists of the endoplasmic reticulum stress response signaling pathway - cell viability counter screen (AID 1159517);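 also: HeLa cells carrying an ER stress response element beta-lactamase reporter; series mostly up to about 61 µM; nearly all actives have a fitted effect of over 50% in size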
# In short: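 CellTiter-Glo was added to wells already read for beta-lactamase FRET, and luminescence was recorded 30 min later. Cells: ESRE-bla HeLa, 1,500 per well, compound exposure 5 hr at 37 C.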
# [6] = qHTS assay to identify small molecule antagonists of the retinoid-related orphan receptor gamma (ROR-gamma) signaling pathway - cell viability counter screen (AID 1159520; active = well fitted curve in the direction sought with a large enough effect in the repeat runs; an effect the other way counts as inactive or inconclusive; also: nearly all actives have a fitted effect of over 50% in size)
# In short: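 Tet-on ROR gamma CHO cells (1,000/well) were plated 4 hr, given compounds in DMSO for 2 hr at 37 C, then induced with 1 uM final doxycycline for 16 hr. Viability was read as ATP by CellTiter-Glo luminescence after 30 min.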
# [7] = target: Nuclear receptor ROR-gamma (Homo sapiens) (UniProt P51449); experiment: qHTS assay to identify small molecule antagonists of the retinoid-related orphan receptor gamma (ROR-gamma) signaling pathway (AID 1159521; active = well fitted curve in the direction sought with a large enough effect in the repeat runs; an effect the other way counts as inactive or inconclusive)
# In short: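 Screening format: cell-based luciferase reporter in CHO cells with doxycycline-inducible RORγ. Compound pre-exposure lasts 2 h, doxycycline is 1 uM final, induction runs 16 h at 37 C, and ONE-Glo luminescence is read.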
# [8] = qHTS assay to identify small molecule agonists of the AP-1 signaling pathway - cell viability counter screen (AID 1159525); also: nearly all actives have a fitted effect of over 55% in size
# In short: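 ME-180 AP-1-bla, 2500 cells/well, Opti-MEM + 0.5% dialyzed FBS; overnight 37 °C; cpd 15-pt titration, 5 h 37 °C; CellTiter-Glo 30 min RT; luminescence read; normalised to TOAB and DMSO controls.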
# [9] = qHTS assay to identify small molecule agonists of the AP-1 signaling pathway (AID 1159526)
# [10] = target: Retinoic acid receptor RXR-alpha (Homo sapiens) (UniProt P19793); experiment: qHTS assay to identify small molecule agonists of the RXR signaling pathway (AID 1159527); also: nearly all actives have a fitted effect of over 35% in size; also: potency is read from the fitted curve at half-maximal effect
# In short: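 Fluorescence ratio readout (460 vs 530 nm) from GeneBLAzer RXR-alpha HEK 293T cells after 16 hr compound treatment; cells seeded 5 hr beforehand in low-serum, charcoal-stripped medium.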
# Sequence of Retinoic acid receptor RXR-alpha (Homo sapiens) (P19793 whole entry, looked up): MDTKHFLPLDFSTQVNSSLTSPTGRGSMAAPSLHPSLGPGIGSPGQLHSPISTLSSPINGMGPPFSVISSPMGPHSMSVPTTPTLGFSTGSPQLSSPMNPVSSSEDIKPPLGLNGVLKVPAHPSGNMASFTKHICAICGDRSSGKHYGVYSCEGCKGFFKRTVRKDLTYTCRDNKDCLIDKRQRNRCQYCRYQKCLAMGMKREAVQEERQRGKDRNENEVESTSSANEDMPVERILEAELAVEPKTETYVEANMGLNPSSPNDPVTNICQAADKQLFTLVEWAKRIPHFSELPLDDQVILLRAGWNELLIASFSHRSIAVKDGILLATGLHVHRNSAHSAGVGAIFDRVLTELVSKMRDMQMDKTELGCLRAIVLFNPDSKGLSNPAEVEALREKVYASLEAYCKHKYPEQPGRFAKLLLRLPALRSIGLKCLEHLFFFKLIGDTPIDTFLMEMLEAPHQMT
Structure (SMILES),Potency [1],Potency [2],Potency [3],Potency [4],Potency [5],Potency [6],Potency [7],Potency [8],outcome [9],Potency [10]
Cc1cc(C)cc(O)c1,inactive,inactive,inactive,inactive,inactive,inactive,inactive,inactive,inactive,inactive
CCCCC(=O)O,inactive,inactive,inactive,inactive,inactive,inactive,inactive,inactive,inactive,inactive
CC/C(C)=N/O,inactive,inactive,inactive,inactive,inactive,inactive,,inactive,inactive,inactive
Cc1ccccc1C=O,inactive,inactive,inactive,inactive,inactive,inactive,,inactive,inactive,inactive
COc1ccc(N)c(OC)c1,inactive,,,inactive,inactive,inactive,inactive,inactive,inactive,inactive
CCCN(CCC)C(=O)SCC,inactive,,inactive,inactive,inactive,inactive,,inactive,inactive,12.3 µM (active)
NC(=O)c1ncn([C@@H]2O[C@H](CO)[C@@H](O)[C@H]2O)n1,,,inactive,inactive,inactive,inactive,,inactive,inactive,inactive
CCc1cccc(O)c1,inactive,inactive,inactive,inactive,inactive,inactive,,inactive,inactive,inactive
C=C(C)CC(C)(C)C,inactive,,inactive,inactive,inactive,inactive,,inactive,inactive,inactive
OCc1ccc(Cl)cc1Cl,inactive,,,inactive,inactive,inactive,inactive,inactive,inactive,inactive
Cc1ccc(Cl)cc1,inactive,inactive,inactive,inactive,inactive,inactive,,inactive,inactive,inactive
N#CCC(=O)O,inactive,inactive,inactive,inactive,inactive,inactive,,inactive,inactive,inactive
Cc1ccccc1Cl,inactive,,inactive,inactive,inactive,inactive,,inactive,inactive,inactive
CN=C(NC#N)NCCSCc1nc[nH]c1C,inactive,,inactive,inactive,inactive,inactive,,inactive,inactive,inactive
Cc1cc(CC(=O)O)n(C)c1C(=O)c1ccc(Cl)cc1,inactive,inactive,inactive,inactive,inactive,inactive,inactive,inactive,inactive,inactive
CC(=O)C(C)C,inactive,,inactive,inactive,inactive,inactive,,inactive,inactive,inactive
COc1ccc2cc3[n+](cc2c1OC)CCc1cc2c(cc1-3)OCO2,inactive,,inactive,inactive,inactive,inactive,inactive,inactive,inactive,
COC(=O)CCCCC(=O)OC,inactive,,inactive,inactive,inactive,inactive,,inactive,inactive,inactive
OCCOCCOCCOCCOCCO,inactive,inactive,inactive,inactive,inactive,inactive,,inactive,inactive,inactive

Structure (SMILES),Potency [1],Potency [2],Potency [3],Potency [4],Potency [5],Potency [6],Potency [7],Potency [8],outcome [9],Potency [10]
Cc1nnc(NS(=O)(=O)c2ccc(N)cc2)s1,inactive,inactive,inactive,inactive,inactive,inactive,,inactive,inactive,inactive
C=CC(=O)NCOCCCC,inactive,inactive,inactive,inactive,inactive,inactive,,inactive,inactive,
O=Cc1ccc(CO)o1,inactive,inactive,inactive,inactive,inactive,inactive,inactive,inactive,inactive,inactive
CC(=O)OC(C)(C)C1CC=C(C)CC1 (stereo unspecified),inactive,,inactive,inactive,inactive,inactive,,inactive,inactive,inactive
CCN(CC)CCNC(=O)c1ccc(N)cc1,,,inactive,inactive,inactive,inactive,,inactive,inactive,inactive
O=C(O)Cc1c[nH]c2ccccc12,inactive,inactive,,inactive,inactive,inactive,,inactive,inactive,inactive
CC(C)(CO)CO,inactive,inactive,,inactive,inactive,inactive,inactive,inactive,inactive,inactive
CC(COCC(C)OC(=O)c1ccccc1)OC(=O)c1ccccc1 (stereo unspecified),inactive,inactive,,inactive,inactive,inactive,,inactive,inactive,
CCCCCCCCO,inactive,inactive,,inactive,inactive,inactive,,inactive,inactive,inactive
CCCCC(CC)COC(=O)c1ccc(C(=O)OCC(CC)CCCC)cc1 (stereo unspecified),inactive,,,inactive,inactive,inactive,,inactive,inactive,inactive
O=[N+]([O-])c1ccccc1C(F)(F)F,inactive,inactive,,inactive,inactive,inactive,inactive,inactive,inactive,inactive
CCCCCCCCC(=O)O,inactive,,,inactive,inactive,inactive,inactive,inactive,inactive,inactive
CCCOCC(C)O (stereo unspecified),inactive,inactive,,inactive,inactive,inactive,inactive,inactive,inactive,inactive
OCC(CO)(CO)CO,inactive,inactive,,inactive,inactive,inactive,inactive,inactive,inactive,inactive
CC[N+](CC)(CC(=O)Nc1c(C)cccc1C)Cc1ccccc1,inactive,,,inactive,inactive,inactive,,inactive,inactive,inactive
CCc1cccc(CC)c1N,inactive,inactive,,inactive,inactive,inactive,inactive,inactive,inactive,inactive
CO[Si](CCCNCCN)(OC)OC,inactive,inactive,,inactive,inactive,inactive,,inactive,inactive,inactive
Brc1ccc(Oc2ccc(Br)cc2)cc1,inactive,,,inactive,inactive,inactive,inactive,inactive,inactive,
O=C(c1ccccc1)c1ccc(O)c(O)c1O,inactive,inactive,,inactive,inactive,inactive,inactive,inactive,inactive,inactive

Structure (SMILES),Potency [1],Potency [2],Potency [3],Potency [4],Potency [5],Potency [6],Potency [7],Potency [8],outcome [9],Potency [10]
O=C(Cl)c1ccc(C(=O)Cl)cc1,inactive,inactive,,inactive,inactive,inactive,inactive,inactive,inactive,inactive
COc1ccccc1[N+](=O)[O-],inactive,inactive,,inactive,inactive,inactive,inactive,inactive,inactive,inactive
C[n+]1ccn(CCO)c1,inactive,inactive,,inactive,inactive,inactive,inactive,inactive,inactive,inactive
COc1cc(NC(=O)CC(C)=O)c(OC)cc1Cl,inactive,inactive,,inactive,inactive,inactive,,inactive,inactive,inactive
COC(=O)/C=C\C(=O)OC,inactive,inactive,,inactive,inactive,inactive,inactive,inactive,inactive,inactive
C1CCCNCC1,inactive,inactive,,inactive,inactive,inactive,inactive,inactive,inactive,inactive
Nc1cccc(N)n1,inactive,inactive,,inactive,inactive,inactive,inactive,inactive,inactive,inactive
O=C(O)C1=NN(c2ccc(S(=O)(=O)O)cc2)C(=O)C1,inactive,,,inactive,inactive,inactive,inactive,inactive,inactive,inactive
NC(N)=S,inactive,inactive,,inactive,inactive,inactive,inactive,inactive,inactive,inactive
COC(=O)OC,inactive,,,inactive,inactive,inactive,inactive,inactive,inactive,inactive
OC[C@H]1O[C@@H](Oc2ccc(O)cc2)[C@H](O)[C@@H](O)[C@@H]1O,inactive,inactive,,inactive,inactive,inactive,inactive,inactive,inactive,inactive
CC(=O)OCCC(C)C,inactive,inactive,,inactive,inactive,inactive,inactive,inactive,inactive,inactive
CCCCCCCCCCCCCC(=O)O,inactive,inactive,,inactive,inactive,inactive,inactive,inactive,inactive,inactive
CS(=O)(=O)c1ccc(Cl)cc1,inactive,,,inactive,inactive,inactive,,inactive,inactive,inactive
CC(C)c1ccc(C(C)C)cc1,inactive,,,inactive,inactive,inactive,,inactive,inactive,inactive
Nc1cccc(C(F)(F)F)c1,inactive,,,inactive,inactive,inactive,,inactive,inactive,inactive
CC(=O)OC/C=C(\C)CCC=C(C)C,inactive,inactive,,inactive,inactive,inactive,inactive,inactive,inactive,inactive
C[Si](C)(C)N[Si](C)(C)C,inactive,inactive,,inactive,inactive,inactive,inactive,inactive,inactive,inactive
Oc1ccc(Cc2ccccc2O)cc1,inactive,inactive,,inactive,inactive,inactive,inactive,inactive,inactive,inactive
